According to PubChem BioAssay AID1578 (Sanford-Burnham Center for Chemical Genomics, 2009):
The campaign covered roughly 290,000 compounds. About 3,000 (1%) were called active. Cut-off read from the data, not from the text of the source: active = inhibition mostly above about 36% (no sharp cut-off); inactive = mostly below about 34%. What follows is part of a selection rich in actives, with near analogues and random picks from the rest.

test: NOD1 signaling inhibitors, primary screen, cell-based, luminescence, uHTS (AID 1578); conditions: NOD1-driven NF-kB luciferase reporter cells, at 4 µM, stronger effect = higher value;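 note: HEK-293T reporter cells stimulated with the NOD1 agonist gamma-tri-DAP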

SMILES | inhibition
O=C1c2ccccc2C(=O)C1c1ccccn1 | -8.4% (inactive)
O=C1CC(N2CCN(c3ccc(O)cc3)CC2)C(=O)N1c1ccc2c(c1)OCO2 (stereo unspecified) | -26.7% (inactive)
C=CCOC(=O)C1=C(C)Nc2nnnn2C1c1cc(OC)ccc1OC (stereo unspecified) | -1.8% (inactive)
Cc1cc(-c2nc3cccnc3s2)ccc1NS(=O)(=O)c1ccc2c(c1)OCCO2 | -4% (inactive)
CCc1nnc(NC(=O)CCC(=O)N2CCC(Cc3ccccc3)CC2)s1 | -19.4% (inactive)
Cc1cc(C)cc(C(=O)NCc2ccc3c(c2)OCO3)c1 | -31% (inactive)
Nc1ccc(-c2nc3cc([N+](=O)[O-])ccc3o2)cc1 | -15.4% (inactive)
Cc1cccnc1NC(=O)c1cccc(S(=O)(=O)N2CCCc3ccccc32)c1 | -13% (inactive)
Cc1cc(C)c(S(=O)(=O)c2ccccc2)c(OC(=O)c2c(F)cccc2F)n1 | -38.9% (inactive)
COc1cc(SC)ccc1C(=O)Nc1nccs1 | -52.4% (inactive)
O=S1(=O)CCOCCCN1Cc1ccccc1 | -16.6% (inactive)
C=CCNC(=O)[C@@H]1CSC2c3ccc(OC)c(OC)c3C(=O)N21 (stereo partly specified) | -8.1% (inactive)
O=C(COc1ccccc1)OC(C(=O)c1ccccc1)c1ccccc1 (stereo unspecified) | -26.7% (inactive)
COC(=O)C1C(=O)c2c(n[nH]c2C)CC1(C)C (stereo unspecified) | -14.2% (inactive)
C=CCSc1nc(C)c(Cc2cccc3ccccc23)c(=O)[nH]1 | 41.9% (active)
CCOCCCNC(=O)c1ccc(N2CC3CC(C2)c2cccc(=O)n2C3)c(NC(=O)Nc2cccc(OC)c2)c1 (stereo unspecified) | -1.7% (inactive)
Cc1cc(O)c(C(=O)/C=C/c2ccccc2)c(=O)o1 | 0.7% (inactive)
CC1CN(C(=O)c2cc3ccccc3oc2=O)CC(C)O1 (stereo unspecified) | 0.9% (inactive)
Cc1cc(/C=C2\NC(=S)NC2=O)c(C)n1-c1cccnc1 | -14.7% (inactive)
O=C1OCCC1Sc1nnc(-c2ccc3c(c2)OCO3)o1 (stereo unspecified) | -4.4% (inactive)
COc1ccc(/C=C2\CC/C(=C\c3ccc(OC)cc3OC)C2=O)c(OC)c1 | -1.2% (inactive)
Cc1ccc(-n2c(C)cc(C3=NNC(=NC4CC4)SC3)c2C)cc1C | -21.7% (inactive)
COc1ccccc1C1CCN(Cc2ccc(C)cc2)CC1 | 4.9% (inactive)
Cc1c(CCC(=O)O)c(=O)oc2c(C)c3occ(-c4ccc(Br)cc4)c3cc12 | 27.8% (inactive)

SMILES | inhibition
CCOC(=O)NC(=O)/C(C#N)=N\Nc1ccc(Cl)cc1 | -37.5% (inactive)
Nc1cccc(Nc2ncnc3ccccc23)c1 | 3% (inactive)
CC(NC(=O)NC(=O)c1ccc(Cl)cc1Cl)C1CC1 (stereo unspecified) | -53% (inactive)
Cc1cc(C2=NNC(=NC3CC3)SC2)c(C)n1-c1c(C)n(C)n(-c2ccccc2)c1=O | -12.6% (inactive)
COCCn1c(SCC(=O)Nc2cccc(C(=O)OC)c2)nc2ccccc2c1=O | 2.6% (inactive)
CCc1ccc(N2CN=c3s/c(=C\c4ccccc4)c(=O)n3C2)cc1 | -13% (inactive)
COc1ccc(C)cc1N(C(=O)c1ccc(C#N)cc1)C1=NC(C)(C)CS1 | -8.3% (inactive)
COC(=O)/C(=C\c1ccc(O)cc1)c1nc2ccccc2[nH]1 | -44.4% (inactive)
Cc1ccc2c(Cl)cc(Cl)c(OCC(=O)N(C(C)C)C(C)C)c2n1 | -3.8% (inactive)
Cc1cc(Cl)ccc1C(=O)C1CCCN(C(=O)c2cscn2)C1 (stereo unspecified) | -13.1% (inactive)
CC(C)(C(=O)N[C@H](CO)c1ccccc1)C(=O)N[C@H](CO)c1ccccc1 | 95% (active)
Cc1nn(-c2nc3ccccc3[nH]2)c(N)c1-c1ccccc1 | -44.1% (inactive)
CCC(NC(=O)c1cc(COc2ccc(OC)cc2Cl)on1)c1ccncc1 (stereo unspecified) | -10.3% (inactive)
Cc1ccc(-c2csc(C3=C(O)CN(NC(=O)c4ccc([N+](=O)[O-])cc4)C3=N)n2)cc1 | 3.2% (inactive)
COc1ccc(/C=C/c2n[nH]c(=O)c(C#N)c2C)cc1 | 84.3% (active)
Cc1noc(C)c1S(=O)(=O)N1CCCC(C(=O)c2cccc(OC(C)C)c2)C1 (stereo unspecified) | 4.9% (inactive)
O=c1c2sc(-c3ccccc3)cc2nc2n1CCC2 | -26.3% (inactive)
CCCCN(C(=O)CCC(=O)Nc1cc(C)on1)C(C(=O)NC1CCCC1)c1ccccc1OCC (stereo unspecified) | -32.8% (inactive)
COc1ccc(-c2cc(C(F)(F)F)nc(S(=O)(=O)CCCC(=O)Nc3cc(C)on3)n2)cc1OC | 32.1% (inactive)
O=C(Nc1cccc([N+](=O)[O-])c1)c1cc2ccccc2cc1O | 17.3% (inactive)
COc1ccccc1NC(=S)NC(=O)C1CC1 | -18.7% (inactive)
C[C@H](NC(=O)[C@@H]1Cc2ccccc2CN1)C(=O)NC1CCCC1 | -25.1% (inactive)
Nc1ccc2c3c(cccc13)C(=O)N(c1ccccc1)C2=O | -19.1% (inactive)
CCCS(=O)(=O)N1CCC(C(=O)c2cccc(C(F)(F)F)c2)CC1 | -5.7% (inactive)

SMILES | inhibition
O=[N+]([O-])c1cc(CN2CCN(c3ccccc3)CC2)c(O)c2ncccc12 | 31.8% (inactive)
Cc1ccc(S(=O)(=O)Nc2ccccc2C(N)=O)cc1 | -11.8% (inactive)
CC(=O)NCC(=O)OC(C)C(=O)Nc1ccc(C(C)=O)cc1 (stereo unspecified) | -17.4% (inactive)
COc1ccc(CCNC(=O)CC2SC(=NCCC(C)C)NC2=O)cc1OC (stereo unspecified) | -12.2% (inactive)
O=C(Nc1ccc(F)cc1F)c1ccc2ncsc2c1 | -38% (inactive)
COc1cc2ccc(=O)oc2c(CC=C(C)C)c1OC | -5.1% (inactive)
O=[N+]([O-])c1cccc(/C=C/c2nc[nH]c2[N+](=O)[O-])c1 | -10.5% (inactive)
COC(=O)CCc1ccc(O)cc1 | -24% (inactive)
CCOC(=O)c1nn(-c2ccc3c(c2)CCN3C(C)=O)cc1O | -27.8% (inactive)
O=C(CCS(=O)(=O)c1cc2c(cc1Cl)NC(=O)CO2)NCc1ccc(F)cc1 | -25.6% (inactive)
CC1(C)Cc2c(sc3c2c(=N)n(Cc2ccco2)c(=O)n3CC(=O)Nc2ccc(Cl)cc2)CO1 | 1% (inactive)
Cc1ccc(-c2nn(CC(=O)NCc3cc(-c4nn(C)c(=O)c5ccccc45)ccc3C)c(=O)c3ccccc23)cc1 | 93.8% (active)
O=C(O)c1cccc(COc2ccc3c(c2)CCC3)c1 | 92.4% (active)
CCCOC(=O)Cn1cnc2scc(-c3ccc(OC)cc3)c2c1=O | 41.3% (inactive)
Cc1cccc(C)c1NC(=O)C1C2C=CC(C2)C1C(=O)O (stereo unspecified) | -40.2% (inactive)
C=CCn1c(NC(=O)c2ccccc2Cl)c(C#N)c2nc3ccccc3nc21 | 28.8% (inactive)
CC1=CC(C)(C)Nc2ccc(OC(=O)c3ccco3)cc21 | 98.8% (active)
O=[N+]([O-])c1cnc(Sc2ccncn2)s1 | 66% (active)
Cc1cc(C(=O)CSc2n[nH]c(-c3ccccc3F)n2)c(C)n1Cc1cccs1 | 29.2% (inactive)
O=C(CCl)N1c2ccccc2CCc2ccccc21 | 94.7% (active)
Cc1cc(C)n(-c2nc3ccccc3c(=O)n2OCC#N)n1 | 109% (active)
Cc1ccc(C(=O)N2CCOCC2)cc1S(=O)(=O)N1CCCCC1 | -11.7% (inactive)
Cc1nc(N2CCN(c3ccccn3)CC2)c2c(C)c(C(=O)Nc3ccc(Cl)cc3)sc2n1 | -14% (inactive)
CN(Cc1ccccc1)C(=O)CCC(=O)N(C)Cc1ccccc1 | -41.2% (inactive)

SMILES | inhibition
COc1ccccc1NC(=O)Nc1ccc2c(c1)nc(C)n2C | -28.8% (inactive)
CCn1nc(C(=O)OCC(=O)c2cc(C)n(Cc3cccs3)c2C)c2ccccc2c1=O | -15% (inactive)
CCOC(=O)c1[nH]ncc1CN1CCN(Cc2ccccc2)C(CCO)C1 (stereo unspecified) | -20.2% (inactive)
Cc1cc(C)c(C#N)c(SCC(=O)c2ccccc2)n1 | -26.8% (inactive)
O=C(Nc1cccc(NC(=O)c2cccs2)c1)c1ccc(Br)o1 | -17.2% (inactive)
CCN(CC(=O)NC(C)(C)C)C(=O)COc1c(Cl)cc(Cl)c2ccc(C)nc12 | 49.3% (active)
CSc1ccc(NC(=O)Nc2cccn(Cc3ccccc3)c2=O)cc1 | 46.6% (inactive)
Cc1ccc(NC(=O)c2cc3ccccc3oc2=O)cc1S(=O)(=O)N(C)C | 98.1% (active)
Cc1cc(/C=C2/C(=O)NN(c3ccccc3)C2=O)c(C)n1-c1cccc(O)c1 | -15.4% (inactive)
CCN1C(=O)/C(=C\N(C(C)=O)c2ccccc2)OC1=S | 55.5% (active)
C=CCn1c(=O)c2c3c(sc2n2c(Nc4ccc(C(=O)OCC)cc4)nnc12)CCCC3 | -30.7% (inactive)
CC(C)(C)c1ccc(NC(=O)N2CCCN(c3ccc([N+](=O)[O-])cn3)CC2)cc1 | 0.9% (inactive)
Cn1nc(-c2ccccc2)c2cc(C(=O)O)sc21 | -19.4% (inactive)
CN1CCN(NC(=O)C23CC4CC(CC(C4)C2)C3)CC1 | -2.4% (inactive)
CCOC(=O)c1c(C)oc2c1c(C=NCCC(=O)O)c(O)c1ccccc12 | -16.5% (inactive)
O=C(O)c1cccc(N/N=C/c2ccc(F)c(F)c2)c1 | -12.4% (inactive)
CC(=O)N1c2ccccc2C2(C)C(C1(C)C)C2(Cl)Cl (stereo unspecified) | 60.4% (active)
CCC(=O)c1cccc2c1N=CC1=C(CC(C)(C)CC1=O)N2 | -20.6% (inactive)
Cc1ccc(N(CCC#N)C(=O)CSc2ccc3c(c2)OCCO3)cc1 | 3.9% (inactive)
NC(=NCCCCCCN=C(N)/N=C(\N)Nc1ccc(Cl)cc1)/N=C(\N)Nc1ccc(Cl)cc1 | 46.6% (active)
CCCOc1ccc(/C=C/C(=O)Nc2ccc([N+](=O)[O-])cc2C)cc1 | 0.8% (inactive)
CCCCNc1c([N+](=O)[O-])c(=O)n(C)c2ccccc12 | -21.6% (inactive)
COc1ccc(C(=O)NCc2nnc(SCC(=O)N3CCOCC3)o2)cc1 | 37.2% (active)
COc1cc(/C=N/O)ccc1OCc1ccc(C(=O)O)cc1 | 100% (active)
